40 compounds from PubChem BioAssay (Tox21) can be followed below.

Inconclusive results are not listed. A call without a number means that no potency is given here. Activity calls are given as the source filed them. Calls follow the shape of the dose curve; as a rule, active = well fitted cell-killing curve with a large enough effect in the repeat runs; inconclusive = weak or mixed curves; inactive = flat fitted curve, though single readings scatter.

The experiment can be described thus: qHTS RealTime-Glo MT Cell Viability Assay in HepG2 cells - 16 hour (AID 1224885). Also: nearly all actives have a fitted effect of over 50% in size. The note with it: RealTime-Glo luminescence; series mostly up to 76.8 µM. An excerpt: U.S. Tox21 Program National Center for Advancing Translational Sciences [NCATS] NIH Chemical Genomics Center [NCGC] U.S. Environmental Protection Agency [EPA] National Institutes of Environmental Health Sciences [NIEHS] National Toxicology Program [NTP] U.S. Food and Drug Administration [FDA] Tox21 Assay Overview: Measure of cell viability is critical in the cell-base assay. Analysis of cell viability is necessary for the characterization of cell responses to cytotoxic drugs and environmental stress. A RealTime-Glo MT Cell Viability Assay to monitor cell viability in real time of continues cell culture during 40 hours of compound treatment was used to screen Tox21 10K library compounds in HepG2 cells. The RealTime-Glo MT Cell Viability Assay is a nonlytic, homogeneous, bioluminescent method to measure cell viability in real time using a simple, plate-based method. The assay involves adding NanoLuc luciferase and a cell-permeant prosubstrate to cells in culture. Viable cells reduce the proprietary prosubstrate to generate a substrate for NanoLuc luciferase. This substrate diffuses from cells into the surrounding culture medium, where it is rapidly used by the NanoLuc Enzyme to produce a luminescent signal. The signal correlates with the number of viable cells, making the assay well suited for cytotoxicity studies.
Tox21 Assay Protocol Summary: The mixture of HepG2 cell suspension and reagents were dispensed at 600cells/6 ul/well in 1536-well tissue culture treated black solid bottom plates using a Multidrop dispenser. After the assay plates were incubated at a 37 C/5% CO2 incubator for 5 hours, 23 nL of compounds dissolved in DMSO, positive and negative controls was transferred to the assay plate by a pintool work station. The plates were incubated at 37 C for 40 hours. The luminescence intensity were measured at 0h, 8h, 16h, 24h, 32h and 40h time points using ViewLux plate reader during compound treatment.
For the compound `CC(C)Cc1ccccc1`, the Potency entry is “inactive”. The same measure for `C=CC(=O)OCCCCCCCC(C)C`: “inactive”. The entry for `COCC(C)O` (stereo not given) is “inactive”; for `CC1=C(/C=C/C(C)=C/C=C/C(C)=C/CO)C(C)(C)CCC1` it is “inactive”; for `O=[N+]([O-])c1cccc(Cl)c1` it is “inactive”. Consider `O=C1O[C@H](CO)[C@@H](O)[C@H](O)[C@H]1O`, for which the Potency entry is “inactive”.

Turning to `Cc1ccc(N)c(S(=O)(=O)O)c1`, the Potency entry is “inactive”.

In the case of `Clc1cc(Cl)c(Cl)cc1Cl`, the Potency result was “inactive”. For `CCc1ccc(O)cc1`, the Potency result was “inactive”.

With `CCCCCCC(C)(C)S`, the Potency result was “inactive”. The entry for `Cc1ccc(C)c(C)c1` is “inactive”; for `CN(CCOc1ccc(CC2SC(=O)NC2=O)cc1)c1ccccn1` (stereo not given) it is “inactive”.

In the case of `CCOC(=O)[C@H](CCc1ccccc1)N[C@@H](C)C(=O)N1Cc2ccccc2C[C@H]1C(=O)O`, the Potency result is “inactive”.

In the case of `CS(=O)(=O)c1ccc([C@@H](O)[C@@H](CO)NC(=O)C(Cl)Cl)cc1`, the Potency result was “inactive”.

As to `CCc1ccccc1O`, the Potency result was “inactive”. The same measure for `O=C(O)c1cc(-c2ccccc2)nc2ccccc12`: “inactive”; for `Cc1cc(Cc2ccc(N)c(C)c2)ccc1N`: “inactive”; for `CCCCCCCCC`: “inactive”. The entry for `CCCCC(CC)C(=O)OCCOCCOCCOC(=O)C(CC)CCCC` (stereo not given) is “inactive”. The entry for `Cc1ccc(C(=O)O)o1` is “inactive”. With `CC(C)(N=C=O)c1cccc(C(C)(C)N=C=O)c1`, the Potency entry is “inactive”. Take `Oc1c(Cl)cc(Cl)c(Cl)c1Cl`: the Potency entry is “inactive”.

As to `CC[Si](OC(C)=O)(OC(C)=O)OC(C)=O`, the Potency result is “inactive”. As to `NC(=O)NNc1ccccc1`, the Potency result is “inactive”.

`CC1CC(OC(=O)c2ccccc2O)CC(C)(C)C1` (stereo not given): the Potency result is “inactive”. Regarding `CCCCOCCO`, the Potency result was “inactive”. Regarding `CNC[C@H](O)[C@@H](O)[C@H](O)[C@H](O)CO`, the Potency result is “inactive”. The entry for `OC[C@@H](O)[C@H](O)[C@H](O)[C@@H](O)CO` is “inactive”; for `O=C1CCCCC1` it is “inactive”; for `COC(=O)c1ccc(C(=O)OC)cc1` it is “inactive”. In the case of `CC1Cc2ccccc2N1NC(=O)c1ccc(Cl)c(S(N)(=O)=O)c1` (stereo not given), the Potency entry was “inactive”. Regarding `CC1=CC[C@H]2C[C@@H]1C2(C)C`, the Potency entry was “inactive”. The same measure for `O=[N+]([O-])c1cc(N(CCO)CCO)ccc1NCCO`: “inactive”. With `CCCCC(CC)COC(C)=O` (stereo not given), the Potency entry is “inactive”. As to `O=[N+]([O-])C(CO)(CO)CO`, the Potency result is “inactive”. The same measure for `CC1=C(CC(=O)O)c2cc(F)ccc2/C1=C\c1ccc(S(C)=O)cc1` (stereo not given): “inactive”. The same measure for `Cc1cc(O)cc(C)c1Cl`: “inactive”; for `CC1COc2ccccc2N1C(=O)C(Cl)Cl` (stereo not given): “inactive”.

In the case of `CC1(C)CC(N=C=O)CC(C)(CN=C=O)C1` (stereo not given), the Potency result was “inactive”. The entry for `CCCCC/C=C\C/C=C\CCCCCCCC(=O)OC` is “inactive”.
